# Legend:
# [1] = molecular target: T1, Aspartate--tRNA(Asp/Asn) ligase (Mycobacterium tuberculosis (strain ATCC 25618 / H37Rv)) (UniProt P9WFW3); assay: Assay for Asp RNA synthetase-1 from Mycobacterium tuberculosis; format: functional; set-up: scale not given: direction of the effect not stated beside the values; conditions: 30 µM; further: in the data most compounds retested in dose-response had high values
# T1 sequence (whole entry): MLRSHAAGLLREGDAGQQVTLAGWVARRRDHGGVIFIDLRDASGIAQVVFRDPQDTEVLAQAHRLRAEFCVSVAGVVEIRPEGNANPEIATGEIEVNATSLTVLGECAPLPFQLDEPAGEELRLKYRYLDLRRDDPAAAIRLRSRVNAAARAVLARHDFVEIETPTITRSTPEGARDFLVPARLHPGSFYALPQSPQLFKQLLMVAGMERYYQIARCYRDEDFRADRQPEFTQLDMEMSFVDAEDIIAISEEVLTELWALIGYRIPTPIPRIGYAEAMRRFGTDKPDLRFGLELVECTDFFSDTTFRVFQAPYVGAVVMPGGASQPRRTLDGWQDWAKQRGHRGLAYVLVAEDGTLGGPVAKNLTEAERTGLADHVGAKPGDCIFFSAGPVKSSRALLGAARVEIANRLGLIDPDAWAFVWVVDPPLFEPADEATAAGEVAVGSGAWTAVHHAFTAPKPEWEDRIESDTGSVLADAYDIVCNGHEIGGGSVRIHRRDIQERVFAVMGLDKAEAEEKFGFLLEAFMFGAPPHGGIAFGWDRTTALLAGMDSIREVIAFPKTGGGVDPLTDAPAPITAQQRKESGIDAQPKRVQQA
# [2] = molecular target: Shiga toxin 2 (Escherichia coli O157:H7) (UniProt P09385+P09386); assay: E. coli 0.157:H7 Shiga Toxin SOP - stx2 screening assay; format: functional; set-up: scale not given: direction of the effect not stated beside the values; conditions: 30 µM
Compound,Percent Effect [1] [%],Percent Effect [2] [%]
CCOCC1CN(Cc2cnn(C)c2)Cc2nn(C)cc21 (configuration not stated),-3.19,-11.8
CN(C)CCO[C@H]1CN(Cc2cccc(C#N)c2)[C@@H]2COC[C@H]12,1.95,-21.2
Cc1cc(NC(=O)CCN2CCCC2Cn2cncn2)no1 (configuration not stated),-2.02,-32.1
Cc1ncsc1C(=O)NC1CCN(CC(=O)NCc2ccccc2)CC1,1.54,34.9
CNC(=O)N1CCc2cc(C(=O)N(C)C)c(NCC3CC3)nc2CC1,1.99,-3.46
O=C(c1ccc[nH]1)N1CCC(c2nccn2Cc2ccncc2)CC1,5.61,-10.8
COc1cc(C(=O)N(C2CC2)C2CC(=O)NC2=O)ccc1C (configuration not stated),-3.91,3.11
Cc1nc(N2CC[C@@H](NC(=O)c3cnccn3)[C@H](O)C2)c2ccsc2n1,-1.04,-6.15
COc1ccc(CN2CCC3(CC(=O)N(c4cncnc4)C3)C2)cc1 (configuration not stated),0.382,-11.8
Cc1cnn(CC2CCCCN2Cc2cc(C)on2)c1 (configuration not stated),-5.5,-7.45
COc1cc(C)nc(N2CCN(C(=O)COCC(F)(F)F)CC2)n1,-2.06,-20.7

# Source: ChEMBL document CHEMBL3988442, “University of Dundee, Small-Polar-MMV Screening Library” (2021)
